Hit rate of the full screen: of about 1,200 compounds, about 480 (40%) were called active. Another 29% or so got no clear call; they are omitted. Calls come from the whole dose curve; as a rule, active = well fitted inhibition curve with a large enough effect; inconclusive = small, poorly fitted or top-dose-only effect; inactive = no such curve, though single readings can be large or run the other way. The list shows a part of the results.
Experiment: qHTS Assay to Find Inhibitors of Chronic Active B-Cell Receptor Signaling: Hit Validation in Primary Screen; note: nearly all actives have a fitted effect of over 75% in size
Conditions: ABC-DLBCL IkB-luc/CBR ratio luminescence, 4 h; series mostly up to 46.1 µM; activity change, negative = inhibition: at the top concentration
Summary of the method: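 Concentration series (3 nM to 46 uM) tested on TMD8 cells induced with doxycycline for 4 h. Filter-corrected green (IkBa fusion) over red (unfused) luciferase signal; Data were normalised to 10 uM MG-132 and untreated cell wells.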
% is set by controls: 0 for no effect and ±100 for the full control effect; potency is the fitted concentration of half-maximal effect.

Row | Compound | Potency | activity change, negative = inhibition
1 | Cn1c(=O)n(C)c2cc(NS(=O)(=O)c3ccc(Br)s3)ccc21 |  | 126% (inactive)
2 | COc1ccc(/C(C)=N/Nc2ccc(C(=O)O)cc2)cc1OC | 0.0231 µM (active) | 
3 | Cc1c(/C=N\NC(=O)C2COc3ccccc3O2)c2ccccc2n1C (stereo not drawn) | 2.59 µM (active) | 
4 | COc1ccc(Nc2cc(C)nc(-n3nc(C)cc3C)n2)cc1 | 7.31 µM (active) | 
5 | COc1ccc(/C=N/NC(=O)c2[nH]c3ccc(Br)cc3c2-c2ccccc2)cc1 | 0.231 µM (active) | 
6 | CCOc1ccc2c(c1)C(C)=CC(C)(C)N2S(=O)(=O)c1ccc(C)cc1 | 3.26 µM (active) | 
7 | CCn1c2ccccc2c2cc(NC(=O)c3cc(OC)cc(OC)c3)ccc21 | 2.06 µM (active) | 
8 | CC1=Nc2cc(C(=O)NCc3ccco3)ccc2Sc2ccc(C)cc21 | 1.84 µM (active) | 
9 | CCc1cc2c(=O)[nH]c(-c3ccccn3)nc2s1 | 14.6 µM (active) | 
10 | COc1cc2c(cc1C1NC(=S)NC(C)=C1C(N)=O)CCCC2 (stereo not drawn) |  | 80.4% (inactive)
11 | CC(O)c1cccc(-c2ccc(CN3C[C@]4(CO)O[C@@H](CO)C[C@@H]4S3(=O)=O)cc2)c1 (stereo partly drawn) |  | 34.7% (inactive)
12 | CC[C@]12c3[nH]c4cc(CCC(=O)N(C)C)ccc4c3CCN1C(=O)[C@@H](CC(=O)NCCc1ccccn1)C[C@@H]2C(=O)N1CCN(C(=O)C2CC2)CC1 |  | -7.85% (inactive)
13 | OC[C@H]1O[C@@H](n2cnc3c(NC4CCCC4)ncnc32)[C@H](O)[C@@H]1O | 1.84 µM (active) | 
14 | CCOc1ccc(S(=O)(=O)Nc2cc(OC)ccc2OC)cc1 | 4.61 µM (active) | 
15 | COc1ccc(/C=N/NC(=O)c2[nH]c3ccc(Cl)cc3c2-c2ccccc2)c(C(=O)O)c1OC |  | 11.9% (inactive)
16 | Nc1ccc(C(=O)n2c3ccccc3c3ccccc32)cc1 | 13 µM (active) | 
17 | COc1cc(C(=O)N/N=C(\Cc2ncc[nH]2)c2ccccc2)cc(OC)c1OC |  | -14% (inactive)
18 | COc1ccccc1N1CCN(C(=O)c2cc(=O)c3cc(C)cc(C)c3o2)CC1 | 1.03 µM (active) | 
19 | COc1ccc(N2CC(C(=O)N3CCC(c4nc5ccccc5[nH]4)CC3)CC2=O)cc1 (stereo not drawn) |  | -2.79% (inactive)
20 | Cc1cc(C)cc(C(=O)N2CC(=O)Nc3ccccc32)c1 | 3.66 µM (active) | 
21 | Cc1ccc(OCCN2C(=O)C(=O)c3cc(C)ccc32)cc1 | 20.6 µM (active) | 
22 | CCOC(=O)COc1cccc2c(=O)n(CC(=O)NCc3ccccc3)ccc12 |  | 41.5% (inactive)
23 | CCOc1ccc(C(=O)NC(=S)Nc2cccc(S(=O)(=O)NC3=NCCC3)c2)cc1 | 18.4 µM (active) | 

Row | Compound | Potency | activity change, negative = inhibition
24 | O=C(/C=C\c1ccco1)Nc1cc([N+](=O)[O-])ccc1F | 1.84 µM (active) | 
25 | Cc1nn(CCC(=O)NNC(=S)Nc2ccccc2)c(C)c1Br |  | -4.17% (inactive)
26 | Cc1cc(C(=O)OCC(=O)Nc2c(Cl)cccc2Cl)c(C)o1 |  | -15.6% (inactive)
27 | COc1cc(/C=C/c2ccc3cccc(O)c3n2)cc(Br)c1OC | 20.6 µM (active) | 
28 | Cc1ccc(CCC(=O)Nc2ncc(Cc3cccc(Cl)c3Cl)s2)o1 | 0.231 µM (active) | 
29 | Nc1nc(Cl)nc2c1ncn2[C@@H]1O[C@H](CO)[C@@H](O)[C@H]1O | 0.92 µM (active) | 
30 | O=C(NN=C1CCCC1)c1[nH]c2ccc(Cl)cc2c1-c1ccccc1 | 13 µM (active) | 
31 | C=CCNC(=S)N/N=C/c1ccc(C)s1 |  | -9.11% (inactive)
32 | COc1cc2c(c(OC)c1OC)-c1ccc(N(C)CC(OC)OC)c(=O)cc1[C@@H](NC(C)=O)CC2 | 5.8 µM (active) | 
33 | O=C(CNCc1ccccc1)Nc1ccc(Oc2ccccc2)cc1 |  | -2.09% (inactive)
34 | Cc1c(C(=O)N/N=C/c2ccc(Cl)cc2)[nH]c2ccc(Cl)cc12 | 0.731 µM (active) | 
35 | CC[C@@H]1Cc2cc(O)ccc2C2=C1c1ccc(O)cc1C[C@H]2CC | 14.6 µM (active) | 
36 | CCOc1ccc(NCc2ccccc2OCc2cccc(F)c2)cc1 |  | 4.73% (inactive)
37 | Cc1ccc(/C=N/NC(=O)c2cc(-c3cccnc3)nc3ccccc23)cc1 | 2.31 µM (active) | 
38 | COc1ccc(NC(=S)N/N=C/c2ccc(F)c(F)c2)cc1 |  | -4.94% (inactive)
39 | COc1ccc(S(=O)(=O)Nc2cc3c(C(C)=O)c(C)oc3c3ccccc23)cc1 | 2.06 µM (active) | 
40 | Cc1cc2nc(/C=C/c3cccnc3)[nH]c2cc1C | 1.03 µM (active) | 
41 | COc1ccc(C(=O)/C=C2/c3ccccc3CC(C)(C)N2C)cc1 | 20.6 µM (active) | 
42 | COc1ccc2c(c1)sc1nc(-c3ccccc3)cn12 | 3.26 µM (active) | 
43 | CCOc1cc(-c2cc(-c3ccc(NC(C)=O)cc3)nc(N)c2C#N)ccc1O | 20.6 µM (active) | 
44 | CCN1C(=O)c2cccc3c(S(=O)(=O)Nc4ccccc4O)ccc1c23 |  | 94.3% (inactive)
45 | CCN(CC(=O)NCc1ccc(F)cc1)C(=O)/C=C/c1ccc(OC)c(S(=O)(=O)NC(C)C)c1 | 18.4 µM (active) | 
46 | CC(C)c1ccc(/C=N/NC(=O)c2ccccc2Cl)cc1 | 20.6 µM (active) | 

Row | Compound | Potency | activity change, negative = inhibition
47 | Cc1cc(C)cc(NS(=O)(=O)c2ccc(-c3cnc(C4CC4)o3)cc2)c1 | 2.06 µM (active) | 
48 | Cc1ccccc1NC(=S)NCc1ccc2c(c1)cc(C)n2C | 1.46 µM (active) | 
49 | CCCn1nnc(NC(=S)NC(=O)Cc2ccccc2)n1 |  | -4.95% (inactive)
50 | COc1ccccc1-c1nnc2n1N=C(c1ccc(O)c(O)c1)CS2 | 0.206 µM (active) | 
51 | CC(/C=C/c1ccccc1)=N\NC(=S)NC(C)C |  | 28.3% (inactive)
52 | COc1ccccc1C1CC(=O)Nc2cc3c(cc21)OCCO3 (stereo not drawn) | 16.4 µM (active) | 
53 | COc1cc(C(=O)NNC(=S)Nc2ccc(S(N)(=O)=O)cc2)cc(OC)c1OC |  | -2.88% (inactive)
54 | COc1ccc(NC(=O)/C(C#N)=C\c2cc(C)n(-c3ccc4c(c3)OCO4)c2C)cc1 | 2.31 µM (active) | 
55 | COc1cccc(N2CCN(C(=O)c3ccc(CS(=O)c4ccccc4Cl)o3)CC2)c1 (stereo not drawn) | 1.84 µM (active) | 
56 | O=C(NC(=S)NC1CCSC1=O)c1ccccc1 (stereo not drawn) |  | -8.61% (inactive)
57 | COc1cccc(-c2nnc(Nc3nc4c(F)cccc4s3)o2)c1 | 0.326 µM (active) | 
58 | CSc1nc(N(C)NC(=O)c2cccc(C)c2)c2ccccc2n1 | 1.3 µM (active) | 
59 | CCn1ncc(C2=NOC(C(=O)NCc3ccccc3)C2)c1C (stereo not drawn) | 18.4 µM (active) | 
60 | Cc1cc(C)c2nc(SCC(=O)N3CC(=O)Nc4ccccc43)c(C#N)cc2c1 | 3.66 µM (active) | 
61 | COc1ccc(/C=N/NC(=O)CCn2cnc(-c3ccccc3)c2-c2ccccc2)cc1OC | 16.4 µM (active) | 
62 | COc1ccc(/C=N/NC(=O)c2[nH]c3ccc(Br)cc3c2-c2ccccc2)c(C(=O)O)c1OC |  | 11.4% (inactive)
63 | COc1ccccc1N1CCN(C(=O)C2c3ccccc3Oc3ccccc32)CC1 | 16.4 µM (active) | 
64 | COc1ccc(OCC(O)CN2CCN(c3ccccc3)CC2)cc1 (stereo not drawn) |  | -11.5% (inactive)
65 | CC(C)(C)NNC(=S)Nc1cccc(C(F)(F)F)c1 |  | -1.75% (inactive)
66 | CCCCN(C(=O)CSc1nc2ccccc2n1CC)C1CCS(=O)(=O)C1 (stereo not drawn) |  | -4.85% (inactive)
67 | Cc1ccsc1/C=N/NC(=O)c1cc(-c2ccncc2)nc2ccccc12 | 1.64 µM (active) | 
68 | O=C(CN1CCC(NC(=O)Nc2ccc(F)cc2)CC1)Nc1ccccc1[N+](=O)[O-] |  | -17.7% (inactive)

— PubChem BioAssay AID651558 (National Center for Advancing Translational Sciences (NCATS), 2012)
